In the library only some 21% were active in any assay of this set; here they are far more common.
CHX counter = affects cycloheximide protein synthesis inhibition readout, counter-screen; cell reporter, cycloheximide protein synthesis inhibition counterscreen; 300,000 compounds, 12% hits; max response, %; AID 2314; in the data active means max response mostly above about 13%, no sharp cut-off; inactive means mostly below about 14%; further: read at 38.3 µM for the half of the compounds with a filed dose; 0% is about no effect
NS1 inh = blocks influenza NS1 protein function; Potency, µM (series often up to 46.1 µM), for inactives: at the top dose activity, positive = more growth; 270,000 compounds, 0.4% hits; AID 2326; calls by dose curve; further: potency means the concentration at half of the fitted maximal effect; actives are rising curves; nearly all actives have a fitted effect of over 50% in size
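OD600 was taken as the measure of yeast growth restored by compound in an NS1-expressing S. cerevisiae strain. Cells had been washed out of glucose medium and diluted 1:100 into galactose -URA medium, pH 6.0.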
Pf growth 48h = inhibits P. falciparum growth in the first generation, 48 h | 310,000 compounds, 5.9% hits | AID 504832 | Potency, µM (top dose mostly 28.7 µM), inactives show at the top dose activity change, negative = inhibition, most hits filed as inhibitors | P. falciparum luciferase growth in erythrocytes, 48 h; further: potency means the concentration at half of the fitted maximal effect; on the % scale 0 is the no-effect control and ±100 the full control effect
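Erythrocytes infected with P. falciparum carrying an integrated firefly luciferase reporter (2% hematocrit, 0.1% parasitemia final) were exposed to compounds in RPMI 1640 with 0.5% Albumax at 37 C, 5% CO2. Growth inhibition was scored as reduced luminescence.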
Sm TGR inh = blocks Schistosoma mansoni thioredoxin glutathione reductase; Q962Y6; purified TGR, DTNB reduction, TNB absorbance 405 nm; 360,000 compounds, 3% hits; Potency, µM (titrated, usually from 114 µM), for the others: at the highest dose activity change, negative = inhibition, most hits filed as inhibitors; further: potency means the concentration at half of the fitted maximal effect; on the % scale 0 is the no-effect control and ±100 the full control effect; nearly all actives have a fitted effect of over 60% in size
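TGR 20 nM + NADPH 100 uM (dispensed conc.), cpd preinc 15 min RT; start with NADPH (500 uM addition) then DTNB (15 mM addition). Kinetic TNB absorbance, 405 nm filter. Four-parameter Hill fit across titration.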
Shiga toxin inh = blocks Shiga toxin action in Vero cells; AID 2315; Vero cells, Shiga toxin protein synthesis inhibition reporter; 290,000 compounds, 9.2% hits; inhibition, % at 38.7 µM; in the data active means inhibition mostly above about 28%, no sharp cut-off; inactive means mostly below about 43%; further: 0% is about no effect
Pf growth 96h = P. falciparum growth inhibition at 96 hours | P. falciparum luciferase reporter growth, 96 h | Potency, µM (titrated, usually from 28.7 µM), without a hit: at the top dose activity change, negative = inhibition, most hits filed as inhibitors | 320,000 compounds, 6.9% hits; further: potency means the concentration at half of the fitted maximal effect; on the % scale 0 is the no-effect control and ±100 the full control effect
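Two parasite generations (96 h, 37 C, 5% CO2) of compound exposure in infected erythrocytes (0.05% parasitemia, 2% hematocrit). Luciferase-reporter P. falciparum; decreased luminescence indicates inhibited growth, aimed at apicoplast-acting delayed death.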
* marks the source's active call; other numbers are inactive results; [ ] = dose if it differs, or a comment. Unless noted, the call rests on the fitted dose curve; in most records, active means well fitted curve in the direction sought with a large enough effect; inconclusive means small, poorly fitted or top-dose-only effect, or another doubt; inactive means no such curve, though single readings can be large; an effect the other way counts as inactive or inconclusive.

NC(=O)c1ccccc1NC(=O)CC12CC3CC(CC(C3)C1)C2 was read as CHX counter -3.1, NS1 inh -10.0%, Pf growth 48h -11.0%, Sm TGR inh 7.6% and Pf growth 96h 9.28µM*.
`CCCn1c(SCC(=O)NNC(=O)c2ccc(OC)cc2)nnc1C(C)C` gave CHX counter 0.5, NS1 inh -14.4%, Pf growth 48h 5.9%, Sm TGR inh 1.6%, Shiga toxin inh 20.0 and Pf growth 96h 7.7%.
For COc1ccc2c(c1)OC/C(=C/c1cccs1)C2=O the results were CHX counter 44.5*, NS1 inh -13.8%, Pf growth 48h 281.4%, Sm TGR inh 2.1%, Shiga toxin inh 73.4* and Pf growth 96h 2.94µM*.
COc1ccc(NC(=O)CN2CCN(CC(=O)Nc3ccccc3Cl)CC2)c(OC)c1 was read as CHX counter -3.0, NS1 inh -1.3%, Sm TGR inh -22.8%, Shiga toxin inh -6.5 and Pf growth 96h 14.7µM*.
Screening C=C(C)COc1ccc(-c2[nH]ncc2-c2ccc(Br)cc2)c(O)c1 returned CHX counter -3.7, NS1 inh 22.3%, Pf growth 48h 3.7µM*, Sm TGR inh 0.0%, Shiga toxin inh -11.1 and Pf growth 96h 1.65µM*.
Screening COc1cccc(-c2nc(NC(C)(C)C)c3ccccc3n2)c1O returned CHX counter -1.9, NS1 inh 6.1%, Pf growth 48h 10.4µM*, Sm TGR inh -8.2%, Shiga toxin inh 9.5 and Pf growth 96h inconclusive.
For S=C1NC[C@H](Cc2ccccc2)N1CCc1cccc2ccccc12 the results were CHX counter -3.1, NS1 inh 1.3%, Pf growth 48h inconclusive, Sm TGR inh 9.2%, Shiga toxin inh -2.2 and Pf growth 96h inconclusive.
For C=CCOc1ccc2ccccc2c1/C=N/O the results were CHX counter 1.5, NS1 inh -95.4%, Sm TGR inh 1.2%, Shiga toxin inh 10.1 and Pf growth 96h 18.9%.
`CCCc1cc(=O)oc2c3c(c4c(c12)OC(C)(C)C=C4)OC(C)C(C)C3O` (centres undefined) gave CHX counter -2.4, NS1 inh 0.2%, Pf growth 48h inconclusive, Sm TGR inh -3.5%, Shiga toxin inh -6.3 and Pf growth 96h 10.4µM*.
Screening COCCN(C(=O)c1snc(C(N)=O)c1N)C(C(=O)NC1CCCCC1)c1ccc(N(C)C)cc1 (centres undefined) returned CHX counter 7.5, NS1 inh -19.8%, Pf growth 48h inconclusive, Sm TGR inh 6.7%, Shiga toxin inh 7.0 and Pf growth 96h 7.2%.
For CCN1CCCC1CNCc1cccc(OC)c1OCc1ccc(F)cc1 (centres undefined) the results were CHX counter -0.2, NS1 inh 11.8%, Pf growth 48h inconclusive, Sm TGR inh -0.5%, Shiga toxin inh -4.1 and Pf growth 96h inconclusive.
For COc1cc(C2NC(C(=O)O)Cc3c2[nH]c2ccccc32)cc(OC)c1OC (centres undefined) the results were CHX counter -0.1, NS1 inh 2.2%, Pf growth 48h 19.8%, Sm TGR inh 15.0% and Shiga toxin inh 21.9.
Screening Cc1ccc(NNC2CC(=O)N(c3cccc(Cl)c3)C2=O)cc1 (centres undefined) returned CHX counter 13.6, Pf growth 48h 20.1%, Sm TGR inh 44.7µM*, Shiga toxin inh 28.8 and Pf growth 96h 284.1%.
Cc1nn(C)c(C)c1NC(=O)c1ccc(Br)o1 was read as CHX counter 3.8, Pf growth 48h 8.8%, Sm TGR inh -8.5%, Shiga toxin inh -11.7 and Pf growth 96h -10.3%.
For Cc1ccc(S(=O)(=O)NC(C)(C)CSc2nnc(Nc3ccccc3)s2)cc1 the results were CHX counter -3.3, NS1 inh -5.4%, Sm TGR inh 4.0%, Shiga toxin inh -18.6 and Pf growth 96h 11.7µM*.
Screening c1ccc(-c2ccc(SCc3cccnc3)nn2)nc1 returned CHX counter 27.5*, Pf growth 48h 153.6%, Sm TGR inh 5.9%, Shiga toxin inh 136.7* and Pf growth 96h -16.7%.
NC(=S)SCCC(=O)O was read as NS1 inh 1.8%.
CC(OC(=O)c1ccc(NS(=O)(=O)c2ccc3[nH]c(=O)[nH]c3c2)cc1)C(N)=O (centres undefined) was read as CHX counter -2.2, NS1 inh 1.6%, Pf growth 48h 16.3%, Sm TGR inh 1.9%, Shiga toxin inh -9.3 and Pf growth 96h 36.1%.
For CCCNC(=O)c1cc(-c2ccc(OC)cc2)on1 the results were CHX counter 50.8*, NS1 inh -17.7%, Pf growth 48h 166.1%, Sm TGR inh -2.3%, Shiga toxin inh 69.5* and Pf growth 96h inconclusive.
For C/C(=N\NC(=S)NCC(C)(C)C)c1cc(F)cc(F)c1O the results were CHX counter 2.9, NS1 inh 1.2%, Pf growth 48h 0.294µM*, Sm TGR inh 6.3%, Shiga toxin inh 18.1 and Pf growth 96h inconclusive.
COc1cccc(Oc2cn[nH]c2-c2ccc(OCC(=O)NN)cc2O)c1 was read as CHX counter -3.6, NS1 inh 17.1%, Pf growth 48h inconclusive, Sm TGR inh -1.1%, Shiga toxin inh -6.9 and Pf growth 96h inconclusive.
Cc1ccc(Nc2nc(COC(=O)C3CC3)cs2)cc1 was read as CHX counter 51.6*, NS1 inh -11.6%, Pf growth 48h 94.4%, Shiga toxin inh 74.6* and Pf growth 96h 55.8%.
CN1CCc2c(sc(NC(=O)Cc3ccccc3)c2C(N)=O)C1 was read as CHX counter -1.5, NS1 inh 3.4%, Pf growth 48h 1.1%, Sm TGR inh 11.4%, Shiga toxin inh 11.0 and Pf growth 96h 43.7%.
Screening C=CCN(c1ccccc1)S(=O)(=O)c1cccc(C(=O)NCC(c2cccs2)N2CCOCC2)c1 (centres undefined) returned Pf growth 48h 10.4µM*, Sm TGR inh -17.0% and Pf growth 96h inconclusive.
For COc1cc(NC(=O)CN(c2ccc(C)cc2)S(=O)(=O)c2cccc3nonc23)cc(OC)c1 the results were Sm TGR inh -7.8%.
For Cc1cc(C)n2cc(CSc3nnc(SCc4cn5c(C)cc(C)nc5n4)s3)nc2n1 the results were CHX counter -1.1, NS1 inh 8.3%, Pf growth 48h 0.7%, Sm TGR inh -7.5% and Shiga toxin inh 16.3.
Screening COc1cccc2cc(-c3nc(Nc4cccc(C)c4)sc3C)c(=O)oc12 returned Sm TGR inh -9.8%.
Screening Nc1nn(-c2ccccc2)c(N)c1N=Nc1ccccc1 returned CHX counter 51.0*, NS1 inh -20.5%, Pf growth 48h 229.1%, Sm TGR inh -2.0%, Shiga toxin inh 102.4* and Pf growth 96h 267.6%.

Screening results deposited in PubChem by National Center for Advancing Translational Sciences (NCATS).
